hcDAF12 agonist: activates DAF-12 receptor from parasite H. contortus | HEK293 hcDAF-12 lit1-tk-luc reporter, luminescence; 0% DMSO, 100% Δ7-dafachronic acid | activation, % at 6.8 µM | 370,000 tested, 1.4% active | AID 652067;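 active = activation above the mean of all tested compounds plus 3 SD, cut at about 5.5% in these data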;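 also: 100% = response to 3 µM Δ7-dafachronic acid high control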
hgDAF12 agonist: hgDAF-12 agonism, primary luciferase screen | 370,000 tested, 1.8% active | HEK293 GAL4-hgDAF12 UAS-luciferase reporter, agonist luminescence; normalized to butyrate control | activation, % at 6.8 µM | AID 687014;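 active = activation above a cutoff set at the mean of all screened compounds plus 3 SD, cut at about 10% in these data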;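 also: 0% = DMSO wells and 100% = sodium butyrate wells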
ssDAF12 agonist: activates DAF-12 receptor from parasite S. stercoralis. HEK293 ssDAF-12/GRIP1 lit1-tk-luc reporter, luminescence; % of 3 µM dafachronic acid response. activation, % at 6.8 µM. 370,000 tested, 1% active;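 active = activation above the mean over all tested compounds plus 3 SD, cut at about 0.9% in these data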;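 also: 0% = DMSO-only wells and 100% = 3 µM delta7-dafachronic acid wells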
DAX1 inh-1: NR0B1 (DAX1) inhibition; P51843; HEK293 Gal4-DAX1 luciferase reporter, luminescence; inhibition, % at 6.75 µM; 340,000 tested, 0.99% active;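 active = inhibition above the mean over all tested compounds plus 3 SD, cut at about 4.2% in these data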;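 also: 0% = DAX1-transfected cells with DMSO and 100% = empty-vector control cells with DMSO; inhibition shows as a rise in luminescence from relieved DAX1 repression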
Target sequence (P51843 207-470 limits assumed): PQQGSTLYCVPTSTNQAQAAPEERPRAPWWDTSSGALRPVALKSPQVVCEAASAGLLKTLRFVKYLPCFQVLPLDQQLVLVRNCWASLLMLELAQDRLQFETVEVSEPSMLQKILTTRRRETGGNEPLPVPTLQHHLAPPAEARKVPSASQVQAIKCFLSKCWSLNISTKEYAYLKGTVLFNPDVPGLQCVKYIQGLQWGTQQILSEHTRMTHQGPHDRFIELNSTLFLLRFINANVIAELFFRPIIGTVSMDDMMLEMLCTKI
DAX1 inh-2: inhibitors of DAX1 repression of SF-1 activated StAR promoter; HEK293T StAR-luciferase reporter, SF-1/DAX-1 repression relief; 370,000 tested, 1.1% active; inhibition, % at 6.8 µM;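 active = inhibition above the mean over all tested compounds plus 3 SD, cut at about 3.6% in these data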;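 also: 0% = DAX-1 cells with DMSO and 100% = cells lacking DAX-1 with DMSO; higher inhibition means more luminescence from relief of DAX-1 repression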
hgDAF12 ag: hgDAF-12 agonism, confirmation assay; shares compounds with hgDAF12 agonist; AID 743050; 3,300 tested, 80% active; HEK293 GAL4-hgDAF12 luciferase reporter, agonist mode; percent of butyrate response; activation, % at 6.8 µM;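 active = mean activation over triplicate wells above the hit cutoff derived from the earlier primary screen, cut at about 11% in these data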;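 also: 0% = DMSO low control and 100% = 2 mM sodium butyrate high control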
LXRb DAF12 ctr: activates human LXR-beta, counter-screen for DAF-12 agonists; shares compounds with hgDAF12 agonist; HEK293 Gal4-LXR luciferase reporter, 24 h; activation, % at 6.8 µM; 3,300 tested, under 10 active; AID 743051;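 active = mean activation of the triplicate above a set limit carried over from the primary screen, none filed active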
* = called active by the depositor; x = no result given. Shown are actives, neighbours in structure and some others; about 4.1% of the full set was active somewhere.

SMILES	hcDAF12 agonist	hgDAF12 agonist	ssDAF12 agonist	DAX1 inh-1	DAX1 inh-2	hgDAF12 ag	LXRb DAF12 ctr
Clc1cccc(CNc2ccn3nc(-c4cccc(Cl)c4)cc3n2)c1	2.9	13.4*	-0.3	x	1.3	9.2	0.3
COc1cccc(-n2cc(-c3ccc(F)cc3)[nH]c2=S)c1	5.6*	19.6*	-0.3	2.9	1.1	12.0*	0.7
CC(=O)NC(=S)Nc1ccc(-c2nc3ccc(C)cc3s2)cc1	4.9	15.2*	-0.3	4.1	2.9	21.9*	0.8
CCOC(=O)Nc1nc(-c2ccc(Cl)cc2Cl)cs1	-0.2	7.8	-1.0	0.5	1.0	x	x
CN1CCN(c2ccc(NC(=O)COc3ccccc3)cc2Cl)CC1	1.1	14.8*	0.6	0.7	3.0	14.4*	0.3
O=C(Nc1ccc(CN2CCOCC2)cc1)c1cccc(F)c1	0.3	14.9*	-0.5	2.7	2.5	13.9*	0.4
CCCc1nc2ccc(C)cn2c1Cc1ccc(C)cc1	4.5	13.8*	-0.2	x	1.3	9.3	0.5
C[C@H](O)[C@@H]1C(=O)N2CCc3c([nH]c4c(-c5ccccc5)cccc34)[C@@H]2C[C@@H]1N(C)C(=O)c1ccco1	0.7	0.3	-1.0	x	0.3	x	x
NC(=O)c1ccccc1N/C=C/C(=O)c1ccco1	3.4	9.3	0.0	1.6	2.2	x	x
CCOC(=O)[C@@]12CCC3=C1N(CCC3)C(=O)[C@H](CC(=O)NCC13CC4CC(CC(C4)C1)C3)C2	-1.5	-3.0	-1.0	x	-0.3	x	x
COc1ccc(Cc2c(-c3ccc(F)cc3)nc3ccc(Br)cn23)c(C)c1	2.4	13.6*	0.4	x	0.2	7.6	0.4
O=C(Nc1ccccc1)c1ccc(CSc2ncccn2)cc1	3.6	15.9*	0.0	1.4	2.8	16.8*	0.9
Cc1ccc(-n2c(COc3ccccc3)nnc2SCC(=O)Nc2ccccc2-c2ccccc2)cc1	-2.5	3.4	-1.9	x	-2.1	x	x
COC(=O)[C@]12C[C@H](CC(=O)NCC34CC5CC(CC(C5)C3)C4)C(=O)N(Cc3ccc4c(c3)OCO4)C1=C[C@H](C(C)(C)C)O[C@@H]2C	-1.3	-1.8	-0.1	x	-0.1	x	x
O/N=C/c1ccc(OCc2ccccc2)c(Cl)c1	3.7	15.2*	1.4*	5.0*	2.1	13.1*	0.6
O=C(NCc1ccco1)O[C@H]1CC[C@@]23CCCN2C(=O)CCC[C@H]3C1	2.1	2.6	-1.6	x	x	x	x
CCCCOC(=O)Nc1ccc(N2CCCCC2)cc1	3.7	13.4*	-0.2	1.2	3.5	13.4*	0.7
Clc1ccc(Cc2noc(-c3cccs3)n2)cc1	0.9	18.6*	-0.6	1.2	1.0	9.2	0.3
Cc1nn(C)c(C)c1CN(C(=O)C1CCC(=O)N(C2CCCCCC2)C1)C(C)C (stereo unspecified)	0.6	2.5	-1.0	0.8	0.2	x	x
Clc1ccc(-n2cc(COCc3ccccc3)nn2)cc1	5.2	21.1*	0.4	0.0	3.8*	10.6*	0.5
CCNC(=O)c1sc2cc(C)ccc2c1Cl	3.3	14.9*	0.1	1.3	0.6	10.0	0.2
O=C(Nc1ccccc1F)c1ccc(CSc2ncccn2)cc1	4.0	16.4*	0.1	0.5	2.9	14.7*	0.6
Cc1ccc(C(=O)NCC(=O)OCc2nc3sc(C)c(C)c3c(=O)[nH]2)cc1	-2.9	2.9	-1.1	x	1.4	x	x
CCOC(=O)[C@]12CCCCC/C=C\1N(CCc1ccc(Cl)cc1)C(=O)[C@H]2CC(=O)N1CCN(C(=O)c2ccco2)CC1	-3.8	-5.5	-1.8	x	-2.9	x	x
Cc1ccc(OCC(=O)Nc2ccccc2F)cc1C	3.4	16.2*	0.6	1.6	3.5	12.8*	0.5
SMILES	hcDAF12 agonist	hgDAF12 agonist	ssDAF12 agonist	DAX1 inh-1	DAX1 inh-2	hgDAF12 ag	LXRb DAF12 ctr
CC(=O)c1ccc(NC(=O)c2cc3ccccc3o2)cc1	5.1	14.2*	1.6*	1.0	2.8	18.4*	0.8
O/N=C/c1ccc(OCc2ccccc2)c(Br)c1	3.3	16.1*	0.0	1.1	0.5	22.1*	0.8
CN(CCOC(=O)c1occ2ccccc12)C1CN(Cc2cn(Cc3ccccc3Cl)nn2)S(=O)(=O)C1 (stereo unspecified)	-2.1	2.3	-1.2	x	-0.1	x	x
CC(C)Cc1cc(C(=O)Nc2ccc(Br)cc2)no1	1.5	3.8	-0.1	1.8	2.1	x	x
CCC(=O)Nc1nc(-c2ccc3c(c2)OCCO3)cs1	5.0	19.2*	-0.3	1.3	2.7	16.0*	0.7
Brc1ccc(-c2nc(-c3cccnc3)no2)o1	3.5	8.9	-0.8	1.8	-0.3	x	x
CCC(=O)N1CCc2cc(Br)c(S(=O)(=O)NCCCN(CC)Cc3ccccc3)cc21	1.4	0.2	-0.3	x	0.4	x	x
O=C1N2Cc3ccccc3C2CS(=O)(=O)N1Cc1ccccc1 (stereo unspecified)	-0.6	0.8	0.1	x	-0.2	x	x
N/C(=N\OC(=O)c1ccccc1)c1ccccn1	3.8	6.1	-0.8	-2.8	3.1	x	x
COC(=O)C1CN(C2CC2)CCS(=O)(=O)N1Cc1cn(Cc2ccc(C)cc2)nn1 (stereo unspecified)	0.2	1.2	-1.0	x	1.2	x	x
COc1ccc(-n2c(COc3ccccc3)nnc2SCC(=O)Nc2ccc(OCc3ccccc3)cc2)cc1	-1.9	0.6	-1.5	x	-1.6	x	x
CN1CCN(C(=O)c2cc(-c3ccccc3)on2)CC1	0.6	3.6	-0.8	0.1	1.2	x	x
CCCn1c(C)cc(C(=O)CN2C(=O)NC3(CCCCCC3)C2=O)c1C	4.1	16.4*	-1.0	1.5	2.6	7.9	0.3
Cc1cccc(C(=O)O/N=C(\N)c2ccccn2)c1	-0.8	-4.2	-1.1	-3.0	-0.3	x	x
C[N+](C)(C)CC(=O)N1CCN(c2ccc3ccccc3n2)CC1	0.2	-1.2	-1.0	-0.2	0.6	x	x
COC(=O)C1=C(C)N(C)C(=NCc2cccc(C(F)(F)F)c2)NC1c1ccc(C(F)(F)F)cc1 (stereo unspecified)	-1.9	4.5	-0.9	x	-0.4	x	x
CCn1cnc2sc(-c3ccccc3)cc2c1=O	3.6	16.5*	0.9*	0.8	1.8	15.8*	0.7
Cc1ccc(NC(=O)C2C3CCCC2C3c2ccccc2)cc1 (stereo unspecified)	2.4	-0.1	-1.2	-0.6	-0.1	x	x
O=C(/C=C/Nc1ccc(Oc2ccccc2)cc1)c1ccco1	4.3	13.3*	0.7	0.6	3.8*	23.4*	0.9
COc1ccccc1OCc1ccc(C(=O)NC2CCCCC2)o1	-1.4	3.2	-1.0	0.8	-0.2	x	x
Nc1ccc(-c2nc3cc([N+](=O)[O-])ccc3o2)cc1	5.7*	23.6*	0.7	5.7*	2.5	19.6*	0.9
O=C1NC(c2ccc3ccccc3c2)Nc2ccccc21 (stereo unspecified)	3.4	14.4*	0.1	3.1	1.9	12.9*	0.5

Bioassay records deposited in PubChem BioAssay by The Scripps Research Institute Molecular Screening Center.
